Laboratory results published in PubChem BioAssay (NCATS).
Records with an inconclusive call do not appear. The source made the active and inactive calls. Calls follow the shape of the dose curve; as a rule, active = well fitted curve in the direction sought with a large enough effect; inconclusive = small, poorly fitted or top-dose-only effect, or another doubt; inactive = no such curve, though single readings can be large; an effect the other way counts as inactive or inconclusive.

Columns and labels:
[1] = qHTS of pediatric cancer cell lines to identify multiple opportunities for drug repurposing: Primary screen for A673 cells (AID 1347092); also: nearly all actives have a fitted effect of over 45% in size
In short: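 Luminescence from CellTiter-Glo, taken after 15 min at room temperature, served as the proxy for metabolically active cells following 48 h treatment. Both potency and efficacy were taken from curves fitted to the titration data.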

[2] = qHTS of pediatric cancer cell lines to identify multiple opportunities for drug repurposing: Primary screen for SK-N-MC cells (AID 1347093)
In short: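 Metabolically active cells were quantified by ATP-dependent luminescence (CellTiter-Glo, 15 min at room temperature) following 48 h treatment. Cells had been plated at 500-1,000 per well and settled for 5 h beforehand.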

[3] = qHTS of pediatric cancer cell lines to identify multiple opportunities for drug repurposing: Primary screen for BT-37 cells (AID 1347094)
In short: (§1)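 Following a 5-hour attachment period, cells at 500-1,000/well received compounds and were cultured for 48 hours. CellTiter-Glo was added and luminescence read to estimate viable, metabolically active cells.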

[4] = qHTS of pediatric cancer cell lines to identify multiple opportunities for drug repurposing: Primary screen for NB-EBc1 cells (AID 1347095)
In short: as §1

[5] = qHTS of pediatric cancer cell lines to identify multiple opportunities for drug repurposing: Primary screen for U-2 OS cells (AID 1347096); also: nearly all actives have a fitted effect of over 50% in size
In short: (§2)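 Cells (500-1,000/well) rested 5 h, then received compounds for 48 h; metabolically active cells were measured by CellTiter-Glo luminescence. Final concentrations spanned up to 46 µM (MIPE, 11-point) or 0.59 nM-46 µM (NPC, 8-point) in primary screens, 11-point in follow-ups.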

[6] = qHTS of pediatric cancer cell lines to identify multiple opportunities for drug repurposing: Primary screen for Saos-2 cells (AID 1347097); also: nearly all actives have a fitted effect of over 40% in size
In short: as §1

[7] = qHTS of pediatric cancer cell lines to identify multiple opportunities for drug repurposing: Primary screen for SK-N-SH cells (AID 1347098); also: nearly all actives have a fitted effect of over 65% in size
In short: as §2

[8] = qHTS of pediatric cancer cell lines to identify multiple opportunities for drug repurposing: Primary screen for NB1643 cells (AID 1347099); also: nearly all actives have a fitted effect of over 50% in size
In short: as §1

[9] = qHTS of pediatric cancer cell lines to identify multiple opportunities for drug repurposing: Primary screen for BT-12 cells (AID 1347101); also: nearly all actives have a fitted effect of over 25% in size
In short: as §2

[10] = qHTS of pediatric cancer cell lines to identify multiple opportunities for drug repurposing: Primary screen for LAN-5 cells (AID 1347100)
In short: as §2

Measured: Potency
Potency is read from the fitted curve at half-maximal effect.

Cn1c(Nc2ccc(C(F)(F)F)cc2)nc2cc(Oc3ccnc(-c4ncc(C(F)(F)F)[nH]4)c3)ccc21
active: [1] 2.35 µM | [2] 0.187 µM | [3] 2.43 µM | [4] 14.8 µM | [5] 14.8 µM | [6] 2.96 µM | [7] 7.64 µM | [8] 11.8 µM | [9] 8.63 µM

COC1=C(OC)C(=O)C(CC=C(C)CCC=C(C)CCC=C(C)CCC=C(C)CCC=C(C)CCC=C(C)CCC=C(C)CCC=C(C)CCC=C(C)CCC=C(C)C)=C(C)C1=O
inactive: all assays above

O=C(C=CC#Cc1cccc(NS(=O)(=O)c2ccccc2)c1)NO
active: [1] 1.48 µM | [2] 0.59 µM | [3] 4.85 µM | [4] 0.833 µM | [5] 2.96 µM | [6] 2.35 µM | [7] 3.41 µM | [10] 1.18 µM | [9] 7.69 µM

O=c1[nH]c(=O)n([C@H]2C[C@@H](O)[C@@H](CO)O2)cc1C=CBr
not listed: [7]
inactive: all other assays above

O=S(=O)(O)CCSSCCS(=O)(=O)O
inactive: [1] | [3] | [4] | [5] | [6]
active: [2] 10.5 µM | [8] 23.5 µM

C[C@H]1O[C@H](O[C@H]2[C@H](O)[C@@H](O)[C@@H](O[C@H]3[C@H](O)[C@@H](O)C(O)O[C@H]3CO)O[C@H]2CO)[C@H](O)[C@@H](O)[C@H]1N[C@H]1C=C(CO)[C@@H](O)[C@H](O)[C@@H]1O (stereo partly drawn)
inactive: [4] | [5] | [7]
active: [1] 0.187 µM | [2] 33.2 µM | [3] 1.72 µM | [6] 2.35 µM | [10] 2.35 µM | [9] 2.17 µM

CC(C)C[C@H](NC(=O)[C@@H](NC(=O)c1cccc(-c2ccccc2)n1)[C@@H](C)O)B(O)O
active: [1] 0.187 µM | [2] 0.0235 µM | [3] 0.0968 µM | [4] 0.0833 µM | [5] 0.148 µM | [6] 5.9 µM | [7] 0.0607 µM | [10] 0.0332 µM | [9] 0.0685 µM

OCC(O)C(O)C(O)CO (stereo not drawn)
not listed: [7]
inactive: all other assays above

Oc1ccc(-c2ccc(-c3cc(Nc4cccc(CNC5CC5)c4)n[nH]3)cc2)c(O)c1
active: [1] 0.935 µM | [2] 0.372 µM | [3] 5.44 µM | [4] 2.96 µM | [5] 5.9 µM | [6] 5.9 µM | [9] 7.69 µM

Nc1ccc(C(=O)Nc2cccc(-c3nc(N4CCOCC4)c4oc5ncccc5c4n3)c2)cn1
active: [1] 14.8 µM | [2] 1.18 µM | [3] 13.7 µM | [4] 2.35 µM | [5] 18.7 µM | [6] 8.33 µM | [8] 2.35 µM

CCC[C@H]1C[C@H](C(=O)N[C@@H]([C@@H]2O[C@@H](SC)[C@@H](O)[C@@H](O)[C@@H]2O)[C@H](C)Cl)N(C)C1
not listed: [8]
inactive: all other assays above

C[N+]1(C)[C@@H]2C[C@@H](OC(=O)C(O)(c3cccs3)c3cccs3)C[C@H]1[C@@H]1O[C@@H]12
inactive: all assays above

O=C(C=Cc1ccc(CN(CCO)CCc2c[nH]c3ccccc23)cc1)NO
active: [1] 0.235 µM | [2] 0.105 µM | [3] 0.385 µM | [4] 0.148 µM | [5] 0.469 µM | [6] 0.372 µM | [7] 0.541 µM | [10] 0.0935 µM | [9] 0.611 µM
